HIF activator: HIF pathway transcriptional activation | U2OS HRE-luciferase reporter, luminescence; normalized: DMSO 0%, desferrioxamine 100% | activation, % at 7.5 µM (by protocol) | 300,000 compounds, 0.32% hits | AID 1910;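 active means mean activation of at least 10% of the iron chelator positive control signal, with at least half of replicates also reaching 10%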
NTR1 ag: NTR1 (human) agonism; 330,000 compounds, 0.17% hits; NTR1-U2OS beta-arrestin-GFP spot imaging, agonist mode; activation, % at 20 µM; AID 493036;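 active means activation at or above 40% of the spot to cytoplasm intensity ratio, with at least 20 cells analyzed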;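 further: 0% = DMSO without peptide and 100% = 100 nM NTR1 peptide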
Target sequence (P30989 whole entry, looked up): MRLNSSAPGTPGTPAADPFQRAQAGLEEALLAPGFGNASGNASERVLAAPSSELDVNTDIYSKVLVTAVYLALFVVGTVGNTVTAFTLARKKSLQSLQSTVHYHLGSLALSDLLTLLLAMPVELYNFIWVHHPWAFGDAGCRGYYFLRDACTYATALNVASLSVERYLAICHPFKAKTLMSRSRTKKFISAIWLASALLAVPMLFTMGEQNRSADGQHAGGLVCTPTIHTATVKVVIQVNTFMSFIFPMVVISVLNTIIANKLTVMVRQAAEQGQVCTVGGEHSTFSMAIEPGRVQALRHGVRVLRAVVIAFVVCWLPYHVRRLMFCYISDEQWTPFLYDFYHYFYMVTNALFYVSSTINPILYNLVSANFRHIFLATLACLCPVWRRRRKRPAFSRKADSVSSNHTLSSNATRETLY
Platelet DG rel: platelet dense granule release activity | 300,000 compounds, 0.22% hits | human platelet-rich plasma, SFLLRN dense granule ATP release, luminescence | inhibition, %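 (compounds screened at 7.5 µM in platelet-rich plasma)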;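 active means mean replicate score, as percent of positive control, at or above 50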
NTR1 ag conf: confirmation of agonists of human NTR1. shares compounds with NTR1 ag. 480 compounds, 38% hits. activation, % at 20 µM. AID 504550. NTR1-U2OS beta-arrestin-GFP translocation imaging;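 active means mean activation at 20 µM of at least 40%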;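 further: 0% = DMSO without peptide and 100% = 100 nM NTR1 peptide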
* hit, by the source's call; nt = not tested or not shown. Sampled rows, rich in hits. Any-hit rate of the full collection: about 0.63%.

SMILES	HIF activator	NTR1 ag	Platelet DG rel	NTR1 ag conf
COC(=O)c1sccc1NC(=O)Nc1ccccc1OC	-0.1	0.1	9.1	nt
CCNc1nc(NCC)nc(N/N=C/c2ccc(N(C)C)cc2)n1	0.0	-0.7	-4.0	nt
Cc1cc(Cl)ccc1NC(=O)C1COc2ccccc2O1 (stereo not given)	-29.5	-0.4	-3.0	nt
COc1ccc(CNCC(O)COc2ccc(C(C)(C)c3ccccc3)cc2)cc1 (stereo not given)	-5.5	49.7*	13.8	6.3
CC1=C(C(=O)OC(C)C)C(C)C(C(=O)OC(C)C)=C(C)N1	-0.2	1.4	-5.2	nt
Cc1cc(C)n(-c2nc(Nc3ccccc3C(F)(F)F)nc(-n3nc(C)cc3C)n2)n1	0.4	57.0*	7.1	43.3*
COCCN(CC1CCCN(C2Cc3ccccc3C2)C1)C(=O)CCC(C)=O (stereo not given)	1.0	0.7	-12.4	nt
CC(=O)Nc1cccc(NS(=O)(=O)c2ccccc2[N+](=O)[O-])c1	0.2	0.2	-5.4	nt
COc1ccccc1NC(=O)CSc1nnc(NC(=O)C2CCC2)s1	-0.7	-0.5	0.7	nt
CCCCCCOc1ccc(/C(C)=N/NC2=NCCN2)cc1[N+](=O)[O-]	0.6	41.1*	3.0	46.4*
O=C(NCCc1ccccc1)C1CCN(C(=O)N2CCOc3ccccc32)CC1	0.4	0.0	-0.5	nt
COc1ccc(C(=O)NCC2CCCO2)cc1OC (stereo not given)	0.0	2.2	1.7	nt
OC(CNCCc1ccc(C(F)(F)F)cc1)COc1ccc2ccccc2c1 (stereo not given)	-0.6	50.7*	8.3	7.2
Nn1cnc2c(c1=O)C1(CCCCC1)Cc1ccccc1-2	-0.6	5.0	-3.1	nt
O=C(NNC(=O)c1ccccc1Cl)c1ccco1	0.9	0.7	-4.0	nt
Oc1ccc(-c2nc3c4c(ncn3n2)-c2ccccc2CC42CCCC2)cc1	-2.5	46.3*	4.5	31.9
CCN(CC(=O)Nc1ccc(NC(C)=O)cc1)C(=O)CN1C(=O)NC2(CCCC2)C1=O	0.0	1.7	1.0	nt
COCCCNC(=O)C1=CCN(S(=O)(=O)c2ccc(C)cc2)CC1	-0.3	1.5	1.6	nt
CCOC(=O)N1CCC(N2C(=O)c3ccccc3C2Nc2cc(Cl)c(OC)cc2OC)CC1 (stereo not given)	-0.2	2.8	-0.2	nt
CCN(CC(=O)Nc1ccc2c(c1)OCCO2)Cc1cc(=O)oc2c(C)c(C)ccc12	-0.2	0.5	9.4	nt
Cc1ccc(/C=C2/SC(=Nc3ccc(F)cc3)NC2=O)s1	0.8	-0.7	7.4	nt
OC(CNCCc1ccc(C(F)(F)F)cc1)COc1cccc2ccccc12 (stereo not given)	-0.1	12.6	5.5	nt
O=C(COc1ccccc1[N+](=O)[O-])Nc1ccc(NC(=O)c2cc3ccccc3o2)cc1	0.0	40.0*	-3.4	36.4
CCC(C)c1ccc(S(=O)(=O)N2CCN(C(C)C(=O)NC3CCCC3)CC2)cc1 (stereo not given)	nt	-1.5	nt	nt

Screening results deposited in PubChem BioAssay by several laboratories.
